According to PubChem BioAssay (Tox21):
Values without a mark were called inactive. Inconclusive results are not listed. Where a call stands in place of a potency, no number is given. Activity calls are given as the source filed them. Unless noted, calls follow the shape of the dose curve; as a rule, active = well fitted curve in the direction sought with a large enough effect in the repeat runs; inconclusive = weak or mixed curves; inactive = no such curve, though single readings can be large; an effect the other way counts as inactive or inconclusive.

Columns and labels:
[1] = A CellTox Green Cytotoxicity Assay to monitor cytotoxicity in HepG2 cells - 8 hour (AID 1224890); also: nearly all actives have a fitted effect of over 45% in size; also: potency is read from the fitted curve at half-maximal effect
How it was run: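 Fluorescent DNA-binding dye, 600 HepG2 cells/well, 5 h preincubation then compound in DMSO; same plates read at 0–40 h, 37 C.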

[2] = qHTS assay to identify small molecule antagonists of the estrogen receptor alpha (ER-alpha) signaling pathway using the BG1 cell line in the presence of 0.1 nM 17-beta-estradiol - cell viability counter screen (AID 1259241); also: nearly all actives have a fitted effect of over 40% in size
How it was run: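 CellTiter-Fluor read (30 min, 37C) on ER-alpha/ERE-luc VM7Luc4E2 cells; 22 hr compound treatment; agonist 0.1 nM E2 final; same-well multiplex.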

[3] = qHTS assay to identify small molecule HDAC inhibitors (AID 1259364); also: potency is read from the fitted curve at half-maximal effect;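 also: wild-type HCT-116 cells with endogenous class I/II HDAC activity; nearly all actives have a fitted effect of over 45% in size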
How it was run: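 After a 2 hr compound incubation (37C, 5% CO2), HCT-116 cells seeded at 1,500/well the day before received HDAC-Glo reagent; signal read as luminescence after 30 min at room temperature.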

[4] = qHTS assay to identify small molecule agonists of the sonic hedgehog signaling (Shh) pathway - cell viability counter screen (AID 1259366); also: nearly all actives have a fitted effect of over 50% in size; also: potency is read from the fitted curve at half-maximal effect
How it was run: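 Fluorescence from CellTiter-Fluor reports live cells in this counter screen. NIH/3T3-derived Gli1-Luc reporter cells receive test compounds for 24hr at 37C; reagent goes in at 23hr.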

[5] = qHTS assay to identify small molecule antagonists of the sonic hedgehog signaling (Shh) pathway - cell viability counter screen (AID 1259367); also: nearly all actives have a fitted effect of over 55% in size; also: potency is read from the fitted curve at half-maximal effect
How it was run: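 Viability was read by CellTiter-Fluor fluorescence in the same wells, reagent added 23 hr into compound treatment and incubated 1 hr at 37C. The 3T3 Gli1-Luc reporter cells (2,000/well) received conditioned medium after compound and ran 24 hr.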

[6] = qHTS assay to identify small molecule antagonists of the androgen receptor (AR) signaling pathway using the MDA cell line in the presence of 0.5 nM R1881 - cell viability counter screen (AID 1259242); also: nearly all actives have a fitted effect of over 45% in size
How it was run: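 Human breast carcinoma MDA-kb2 cells, cultured without CO2, receive compounds alongside 0.5 nM (final) R1881 agonist. After 16 hr at 37C, viability is taken as live-cell protease signal.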

[7] = qHTS assay to identify small molecule HDAC inhibitors - cell viability counter screen (AID 1259365); also: series mostly up to about 92 µM; nearly all actives have a fitted effect of over 50% in size
How it was run: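 To flag cytotoxic hits, 1,500 wild-type HCT-116 cells per well, plated the day before, receive test compounds for 2hr at 37 C before CellTiter-Glo reagent and a luminescence read.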

[8] = qHTS assay to identify small molecule phospholipidosis (PLD) inducers (AID 1259344; active = well fitted curve in the direction sought with a large enough effect; an effect the other way counts as inactive or inconclusive)
How it was run: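 Phospholipid accumulation was scored by imaging: fixed, Hoechst-counterstained HepG2 cells stained with LipidTOX Red after 24 h compound exposure at 37 C. Read-outs were pit count and pit intensity per well or per cell, with amiodarone and DMSO controls.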

[9] = biological target: Androgen receptor (Homo sapiens) (UniProt P10275); experiment: qHTS assay to identify small molecule antagonists of the androgen receptor (AR) signaling pathway using the MDA cell line in the presence of 0.5 nM R1881 (AID 1259243); also: nearly all actives have a fitted effect of over 50% in size; also: potency is read from the fitted curve at half-maximal effect
Sequence of Androgen receptor (Homo sapiens) (P10275 whole entry, looked up): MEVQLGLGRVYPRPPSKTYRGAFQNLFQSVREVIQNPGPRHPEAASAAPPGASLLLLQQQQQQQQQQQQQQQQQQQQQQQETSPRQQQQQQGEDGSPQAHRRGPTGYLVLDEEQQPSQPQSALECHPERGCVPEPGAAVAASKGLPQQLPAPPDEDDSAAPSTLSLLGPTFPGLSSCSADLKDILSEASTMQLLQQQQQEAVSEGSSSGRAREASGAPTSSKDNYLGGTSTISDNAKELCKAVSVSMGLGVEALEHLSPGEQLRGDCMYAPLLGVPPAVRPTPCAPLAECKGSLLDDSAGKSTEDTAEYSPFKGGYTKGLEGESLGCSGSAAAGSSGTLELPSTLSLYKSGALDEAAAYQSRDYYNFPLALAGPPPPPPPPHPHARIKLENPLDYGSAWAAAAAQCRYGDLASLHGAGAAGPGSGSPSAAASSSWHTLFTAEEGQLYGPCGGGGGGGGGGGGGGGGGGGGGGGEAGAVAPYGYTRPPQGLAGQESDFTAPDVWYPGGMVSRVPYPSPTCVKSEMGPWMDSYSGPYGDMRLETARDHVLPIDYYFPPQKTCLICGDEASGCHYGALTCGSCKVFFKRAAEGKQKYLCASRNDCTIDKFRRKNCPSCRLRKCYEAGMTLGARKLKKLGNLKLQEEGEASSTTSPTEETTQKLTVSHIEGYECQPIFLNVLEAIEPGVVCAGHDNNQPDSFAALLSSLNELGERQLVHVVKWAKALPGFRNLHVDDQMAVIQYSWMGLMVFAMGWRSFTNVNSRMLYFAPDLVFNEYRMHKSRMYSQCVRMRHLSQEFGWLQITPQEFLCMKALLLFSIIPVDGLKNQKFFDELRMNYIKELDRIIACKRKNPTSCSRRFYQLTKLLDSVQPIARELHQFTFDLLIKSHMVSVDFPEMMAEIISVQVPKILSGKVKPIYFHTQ
How it was run: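 Cells: MDA-kb2 (MMTV-luc). Stimulus: 0.5 nM R1881. Time: 16 hr, 37C, no CO2. Detection: ONE-Glo luminescence after 30 min at RT.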

[10] = biological target: Estrogen receptor (Homo sapiens) (UniProt P03372); experiment: qHTS assay to identify small molecule antagonists of the estrogen receptor alpha (ER-alpha) signaling pathway using the BG1 cell line in the presence of 0.1 nM 17-beta-estradiol (AID 1259244); also: nearly all actives have a fitted effect of over 50% in size
Sequence of Estrogen receptor (Homo sapiens) (P03372 whole entry, looked up): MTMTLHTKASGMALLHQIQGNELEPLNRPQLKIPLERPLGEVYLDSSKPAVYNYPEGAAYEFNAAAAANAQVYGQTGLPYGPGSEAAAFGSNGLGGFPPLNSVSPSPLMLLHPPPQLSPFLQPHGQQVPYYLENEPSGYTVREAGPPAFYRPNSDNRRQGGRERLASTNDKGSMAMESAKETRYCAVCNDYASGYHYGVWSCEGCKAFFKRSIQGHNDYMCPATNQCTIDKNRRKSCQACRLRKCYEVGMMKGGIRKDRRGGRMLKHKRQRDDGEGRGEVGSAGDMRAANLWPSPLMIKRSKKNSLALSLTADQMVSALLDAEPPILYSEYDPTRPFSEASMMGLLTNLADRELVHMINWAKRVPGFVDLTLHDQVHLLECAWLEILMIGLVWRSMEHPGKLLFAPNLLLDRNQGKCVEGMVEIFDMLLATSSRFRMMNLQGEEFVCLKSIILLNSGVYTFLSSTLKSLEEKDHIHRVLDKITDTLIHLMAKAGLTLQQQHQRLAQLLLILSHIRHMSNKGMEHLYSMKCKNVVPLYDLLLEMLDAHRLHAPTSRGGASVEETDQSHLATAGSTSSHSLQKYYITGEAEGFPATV
How it was run: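 Seeding of stripped-serum-adapted VM7Luc4E2 cells, 24 h attachment, compound transfer, then 0.1 nM final 17beta-estradiol; after 22 h incubation, ONE-Glo reagent and luminescence reading.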

| SMILES | Potency [1] | Potency [2] | Potency [3] | Potency [4] | Potency [5] | outcome [6] | outcome [7] | outcome [8] | Potency [9] | Potency [10] |
| --- | --- | --- | --- | --- | --- | --- | --- | --- | --- | --- |
| Cc1cn([C@@H]2O[C@H](CO)[C@@H](O)[C@@H]2F)c(=O)[nH]c1=O | inactive | inactive | inactive | inactive | inactive | – | – | – | – | – |
| Cc1onc(-c2ccccc2)c1C(=O)Cl | – | inactive | inactive | inactive | – | inactive | inactive | – | – | – |
| CC(C)NCC(O)COc1ccc(CCOCC2CC2)cc1 (stereo not given) | inactive | inactive | inactive | inactive | inactive | – | – | inactive | – | – |
| CC1=NN(c2cc(Cl)c(S(=O)(=O)O)cc2Cl)C(=O)C1N=Nc1ccc(S(=O)(=O)O)cc1 (stereo not given) | inactive | – | 27.3 µM (active) | – | – | – | inactive | – | – | – |
| CCCCCCCCCCCCCCCCOP(=O)([O-])OCC[N+](C)(C)C | – | inactive | inactive | inactive | inactive | inactive | inactive | inactive | – | – |
| CCc1cc2cc(OC)c(OC)cc2c(Cc2ccccc2)n1 | – | inactive | inactive | inactive | inactive | inactive | – | – | 4.22 µM (active) | – |
| CC1=C(O)C(=O)OC1C (stereo not given) | inactive | inactive | inactive | inactive | inactive | – | inactive | – | – | – |
| CN(C)CCOc1ccccc1Cc1ccccc1 | – | inactive | inactive | inactive | inactive | inactive | inactive | – | – | – |
| CC[C@H]1CC[C@H](NCc2cc3c(cc2OC)[C@H]2C[C@H]2C(=O)N3C)[C@H](c2ccccc2)N1 | inactive | – | inactive | – | 8.63 µM (active) | – | inactive | – | – | – |
| Cc1ccc(C(C)C)cc1O | inactive | inactive | inactive | inactive | inactive | – | inactive | – | – | – |
| CCCCCCCCCCCCOCCOS(=O)(=O)O | 54.9 µM (active) | inactive | inactive | inactive | – | – | – | – | – | inactive |
| O=C(Cl)c1cccc([N+](=O)[O-])c1 | inactive | inactive | inactive | inactive | inactive | – | – | – | – | inactive |
| COc1cc(C)ccc1C(C)C | inactive | inactive | inactive | inactive | – | – | – | – | – | inactive |
| CCN(O)CC | inactive | inactive | 26.7 µM (active) | 30 µM (active) | 21.2 µM (active) | – | – | – | – | – |
| CN1CCN(c2c(F)cc3c(=O)c(C(=O)O)cn4c3c2SCC4)CC1 | inactive | inactive | inactive | inactive | inactive | – | inactive | inactive | – | – |
| COC(=O)N[C@H](C(=O)N[C@@H](Cc1ccccc1)[C@@H](O)CN(Cc1ccc(-c2ccccn2)cc1)NC(=O)[C@@H](NC(=O)OC)C(C)(C)C)C(C)(C)C | – | inactive | inactive | – | – | inactive | inactive | – | – | inactive |
| CN1CCN(C2=Nc3ccccc3Oc3ccc(Cl)cc32)CC1 | inactive | inactive | inactive | – | – | – | – | inactive | – | – |
| CCCCNC(=S)NCCCC | inactive | inactive | inactive | – | inactive | – | inactive | – | – | inactive |
| CCOC(=O)COc1ccc2c(c1)CC(NCC(O)c1cccc(Cl)c1)CC2 (stereo not given) | 44 µM (active) | – | inactive | 21.9 µM (active) | 27.5 µM (active) | inactive | inactive | – | – | – |
| CCCNC(C)C(=O)Nc1c(C)csc1C(=O)OC (stereo not given) | inactive | inactive | inactive | inactive | inactive | – | inactive | inactive | – | – |
| O=CCCc1ccccc1 | inactive | inactive | inactive | inactive | – | – | inactive | – | – | – |
| ClC(Cl)Cl | inactive | inactive | inactive | – | 42.9 µM (active) | – | inactive | inactive | – | – |
| OCc1ccccc1O | inactive | inactive | inactive | inactive | inactive | – | inactive | inactive | – | – |
| CCCCNc1ccc(C(=O)OCCN(CC)CC)cc1 | inactive | inactive | inactive | inactive | inactive | – | inactive | – | – | inactive |
| CCCCNc1cc(C(=O)O)cc(S(N)(=O)=O)c1Oc1ccccc1 | – | inactive | inactive | inactive | inactive | inactive | inactive | inactive | – | – |
| CC(C)Nc1nc(N)nc(Cl)n1 | inactive | inactive | inactive | inactive | – | – | inactive | – | – | – |
| CCCCNCCCC | inactive | inactive | inactive | inactive | inactive | – | inactive | – | – | – |
| CCC(=O)c1ccc2c(c1)N(CCCN(C)C)c1ccccc1S2 | inactive | – | inactive | inactive | inactive | inactive | inactive | – | – | – |
| O=c1[nH]c(=O)n([C@H]2C[C@H](O)[C@@H](CO)O2)cc1C(F)(F)F | inactive | inactive | inactive | inactive | inactive | – | inactive | inactive | – | – |
| CCCCCOc1ccc(C2SC(=O)NC2=O)cc1OCC (stereo not given) | – | inactive | inactive | inactive | inactive | inactive | inactive | inactive | inactive | inactive |
